Experimental data from PubChem BioAssay (Tox21).
Inconclusive results are not listed. Activity calls are given as the source filed them. Unless noted, the call rests on the fitted dose curve; in most records, active means well fitted curve in the direction sought with a large enough effect in the repeat runs; inconclusive means weak or mixed curves; inactive means no such curve, though single readings can be large; an effect the other way counts as inactive or inconclusive.

What was measured:
[1] = qHTS assay for small molecule agonists of the p53 signaling pathway (AID 651631; calls by dose curve; further: nearly all actives have a fitted effect of over 15% in size)
Summary of the method: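 HCT-116 cells carrying a stable p53 response element–beta-lactamase reporter were plated, rested 5 h at 37 °C, then exposed to compound in DMSO for 16 h at 37 °C; reporter activity was read as FRET substrate fluorescence after 2 h at room temperature.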

[2] = qHTS assay for small molecules that induce genotoxicity in human embryonic kidney cells expressing luciferase-tagged ATAD5 (AID 651632); further: nearly all actives have a fitted effect of over 15% in size
Summary of the method: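 Increased luciferase signal from ATAD5-tagged reporter cells indicates DNA-damage-driven ATAD5 induction. HEK293T cells are treated for 16 hr at 37C before detection with Amplite.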

[3] = qHTS assay for small molecule agonists of the p53 signaling pathway - cell viability (AID 651633; calls by dose curve; further: series mostly up to about 83 µM; nearly all actives have a fitted effect of over 30% in size)
Summary of the method: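 p53RE-bla cells were treated with compound for 16 hours at 37 C. Cytotoxicity was then measured as CellTiter-Glo luminescence after 30 min at room temperature.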

[4] = qHTS assay for small molecules that induce genotoxicity in human embryonic kidney cells expressing luciferase-tagged ATAD5 - cell viability (AID 651634; calls by dose curve; further: nearly all actives have a fitted effect of over 25% in size)
Summary of the method: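 Cytotoxicity counterscreen in HEK293T cells bearing an ATAD5-luciferase reporter: live-cell protease activity measured by CellTiter-Fluor fluorescence after 15.5 hr compound exposure.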

[5] = qHTS assay for small molecule disruptors of the mitochondrial membrane potential - cell viability (AID 720634; calls by dose curve;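 further: human HepG2 liver cancer cells; series mostly up to about 83 µM; nearly all actives have a fitted effect of over 20% in size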)
Summary of the method: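 After overnight attachment at 37 C, HepG2 cells received compound or DMSO vehicle for 1 hr. Viability is then taken from ATP-driven luminescence following a 30 min room-temperature CellTiter-Glo step.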

[6] = qHTS assay for small molecule disruptors of the mitochondrial membrane potential (AID 720635); further: potency means the concentration at half of the fitted maximal effect
Summary of the method: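 HepG2 cells exposed to compound 1 hr at 37C, then Mito-MPS dye 30 min. Ratio read of aggregate (540/590 nm) versus monomer (490/535 nm) fluorescence.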

[7] = qHTS assay to test for compound auto fluorescence at 590 nm (red) in HepG2 cells (AID 720674)
Summary of the method: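 HepG2 cells, 2,000 per well in MEM with 10% FBS, attached overnight at 37 C, then got 23 nL compound or DMSO. After 1 hr at 37 C, 5% CO2, red fluorescence was read at 540/590 nm against Rose Bengal sodium as reference.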

[8] = qHTS assay to test for compound auto fluorescence at 535 nm (green) in HepG2 cells (AID 720675)
[9] = qHTS assay to test for compound auto fluorescence at 460 nm (blue) in HEK293 cells (AID 720678)
Summary of the method: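 Cells were seeded and left to adhere for 4-5 hr at 37C. Compounds were then pin-transferred. After an overnight incubation at 37C under 5% CO2, intrinsic fluorescence at 405/460 nm was measured and referenced to triamterene.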

[10] = qHTS assay to test for compound auto fluorescence at 590 nm (red) in HEK293 cells (AID 720679)
Summary of the method: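 Each well held 2,000 HEK293 cells in medium containing 10% dialyzed FBS. Following 4-5 hr attachment at 37C, 23 nL test compound or DMSO was added; plates sat overnight, and red fluorescence (540/590nm) was recorded.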

[11] = qHTS assay to test for compound auto fluorescence at 460 nm (blue) in HEK293 cell free culture (AID 720681)
Summary of the method: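 Compounds were added to cell-free DMEM with 10% FBS and fluorescence read directly. The blue channel used 405 nm excitation and 460 nm emission, with triamterene as the reference fluorophore.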

[12] = qHTS assay to test for compound auto fluorescence at 535 nm (green) in HEK293 cell free culture (AID 720682)
Summary of the method: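 Read-out: 485/535 nm fluorescence intensity, calibrated against fluorescein. Medium only (DMEM + 10% FBS, no cells); test compound or DMSO vehicle added by pintool before plate reading.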

[13] = qHTS assay to test for compound auto fluorescence at 590 nm (red) in HEK293 cell free culture (AID 720683)
Summary of the method: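 Cell-free wells of DMEM with 10% FBS received compound, and intrinsic fluorescence was read at excitation/emission 540/590 nm. Values expressed as equivalence to Rose Bengal sodium.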

[14] = qHTS assay to test for compound auto fluorescence at 590 nm (red) in HepG2 cell free culture (AID 720684)
Summary of the method: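 Compounds are added to culture medium (MEM, 10% FBS) lacking cells, then fluorescence is read at excitation 540 nm, emission 590 nm, with Rose Bengal sodium as the equivalency standard.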

[15] = qHTS assay to test for compound auto fluorescence at 460 nm (blue) in HepG2 cell free culture (AID 720685)
Summary of the method: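 Compound (23 nL) or DMSO pinned into cell-free MEM with 10% FBS; blue fluorescence read at 405/460 nm excitation/emission, expressed as auto-fluorescence equivalency to triamterene.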

[16] = qHTS assay to test for compound auto fluorescence at 535 nm (green) in HepG2 cell free culture (AID 720686)
[17] = qHTS assay to test for compound auto fluorescence at 460 nm (blue) in HepG2 cells (AID 720687)
Summary of the method: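 HepG2 cells in MEM with 10% FBS, attached overnight at 37 C, were exposed to compound or DMSO for 1 hr at 37 C, 5% CO2. Blue fluorescence was read at 405/460 nm, with triamterene as reference fluorophore.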

[18] = qHTS assay to test for compound auto fluorescence at 535 nm (green) in HEK293 cells (AID 720680)
[19] = target: Glucocorticoid receptor (Homo sapiens) (UniProt P04150); experiment: qHTS assay to identify small molecule agonists of the glucocorticoid receptor (GR) signaling pathway (AID 720691; active means well fitted activation curve with a large enough effect in the signal ratio in the repeat runs, not every such curve was filed as active; the % refers to the signal ratio)
Summary of the method: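 Agonist mode in a HeLa line carrying a GRE-controlled beta-lactamase reporter. Compounds act for 18 h at 37 C before a 2 h room-temperature FRET substrate step and fluorescence reading.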

[20] = target: Glucocorticoid receptor (Homo sapiens) (UniProt P04150); experiment: qHTS assay to identify small molecule antagonists of the glucocorticoid receptor (GR) signaling pathway (AID 720692; active means well fitted inhibition curve with a large enough effect in the signal ratio in the repeat runs, not every such curve was filed as active; the % refers to the signal ratio)
Summary of the method: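 Cells plated, rested 4 h at 37 C/5% CO2; compounds in DMSO pin-transferred; dexamethasone added to 5 nM final; 18 h at 37 C; B/G FRET substrate added, 2 h room temperature; fluorescence measured.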
On the % scale 0 is the no-effect control and ±100 the full control effect.

Glucocorticoid receptor (Homo sapiens), sequence (P04150 whole entry, looked up): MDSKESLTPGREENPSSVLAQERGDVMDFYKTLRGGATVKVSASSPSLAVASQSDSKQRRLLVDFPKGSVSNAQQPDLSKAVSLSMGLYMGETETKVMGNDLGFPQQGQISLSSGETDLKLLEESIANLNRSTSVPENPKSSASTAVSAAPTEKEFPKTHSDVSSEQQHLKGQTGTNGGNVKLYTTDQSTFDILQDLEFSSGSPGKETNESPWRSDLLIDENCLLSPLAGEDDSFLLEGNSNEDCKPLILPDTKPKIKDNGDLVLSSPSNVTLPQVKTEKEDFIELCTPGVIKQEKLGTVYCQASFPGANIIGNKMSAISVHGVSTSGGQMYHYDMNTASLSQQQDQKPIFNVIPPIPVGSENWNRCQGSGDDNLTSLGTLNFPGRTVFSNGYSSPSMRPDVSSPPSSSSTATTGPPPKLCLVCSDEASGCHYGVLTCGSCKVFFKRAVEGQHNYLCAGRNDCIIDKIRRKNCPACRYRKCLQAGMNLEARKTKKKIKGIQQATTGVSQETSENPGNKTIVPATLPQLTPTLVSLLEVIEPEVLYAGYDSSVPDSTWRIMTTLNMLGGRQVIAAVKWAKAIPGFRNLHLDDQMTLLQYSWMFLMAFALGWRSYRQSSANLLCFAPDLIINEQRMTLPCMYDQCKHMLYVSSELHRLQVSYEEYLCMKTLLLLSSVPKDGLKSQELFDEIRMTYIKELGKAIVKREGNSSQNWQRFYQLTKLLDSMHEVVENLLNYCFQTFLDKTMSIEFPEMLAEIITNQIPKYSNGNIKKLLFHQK

CC(=O)OC(C)(C)Cc1ccccc1
inactive: outcome [1] | outcome [2] | outcome [3] | Potency [4] | outcome [5] | Potency [6] | outcome [7] | outcome [8] | outcome [9] | outcome [10] | outcome [11] | outcome [12] | outcome [13] | outcome [14] | outcome [15] | outcome [16] | outcome [17]

CCCCC(C)C(=O)O (configuration not stated)
inactive: outcome [1] | outcome [2] | outcome [3] | Potency [4] | outcome [5] | Potency [6] | outcome [7] | outcome [8] | outcome [9] | outcome [10] | outcome [18] | outcome [11] | outcome [12] | outcome [13] | outcome [14] | outcome [15] | outcome [16] | outcome [17]

Cc1cc(O)c2c(c1)C(=O)c1cccc(O)c1C2=O
inactive: outcome [1] | outcome [2] | outcome [3] | Potency [4] | outcome [5] | outcome [7] | outcome [8] | outcome [9] | outcome [10] | outcome [18] | outcome [11] | outcome [12] | outcome [13] | outcome [14] | outcome [15] | outcome [16] | outcome [17] | Potency [19]
active: Potency [6] 11.9 µM

CNC(=O)NC
inactive: outcome [1] | outcome [2] | outcome [3] | Potency [4] | outcome [5] | Potency [6] | outcome [7] | outcome [8] | outcome [9] | outcome [10] | outcome [18] | outcome [11] | outcome [12] | outcome [13] | outcome [14] | outcome [15] | outcome [16] | outcome [17]

C[C@H]1O[C@H](O[C@H]2[C@H](O)[C@@H](O)[C@@H](O[C@H]3[C@H](O)[C@@H](O)[C@H](O)O[C@@H]3CO)O[C@@H]2CO)[C@H](O)[C@@H](O)[C@@H]1N[C@H]1C=C(CO)[C@@H](O)[C@H](O)[C@H]1O
inactive: outcome [1] | outcome [2] | outcome [3] | Potency [4] | outcome [5] | Potency [6] | outcome [7] | outcome [8] | outcome [9] | outcome [10] | outcome [18] | outcome [11] | outcome [12] | outcome [13] | outcome [14] | outcome [15] | outcome [16] | outcome [17] | outcome [20]

CC(C)(c1ccc(Oc2ccc3c(c2)C(=O)OC3=O)cc1)c1ccc(Oc2ccc3c(c2)C(=O)OC3=O)cc1
inactive: outcome [1] | outcome [2] | outcome [3] | Potency [4] | outcome [5] | Potency [6] | outcome [7] | outcome [8] | outcome [9] | outcome [10] | outcome [18] | outcome [11] | outcome [12] | outcome [13] | outcome [14] | outcome [15] | outcome [16] | outcome [17] | Potency [19] | outcome [20]

CCC1COC(=O)O1 (configuration not stated)
inactive: outcome [1] | outcome [2] | outcome [3] | Potency [4] | outcome [5] | Potency [6] | outcome [7] | outcome [8] | outcome [9] | outcome [10] | outcome [18] | outcome [11] | outcome [12] | outcome [13] | outcome [14] | outcome [15] | outcome [16] | outcome [17] | Potency [19]

CO[Si](CCCCl)(OC)OC
active: Potency [6] 60.2 µM
inactive: outcome [1] | outcome [2] | outcome [3] | Potency [4] | outcome [5] | outcome [7] | outcome [8] | outcome [9] | outcome [10] | outcome [18] | outcome [11] | outcome [12] | outcome [13] | outcome [14] | outcome [15] | outcome [16] | outcome [17] | Potency [19] | outcome [20]

Nc1ccnc(=O)[nH]1
inactive: outcome [1] | outcome [2] | outcome [3] | Potency [4] | outcome [5] | Potency [6] | outcome [7] | outcome [8] | outcome [9] | outcome [10] | outcome [18] | outcome [11] | outcome [12] | outcome [13] | outcome [14] | outcome [15] | outcome [16] | outcome [17] | Potency [19] | outcome [20]

CN[C@@H]1[C@H](O)[C@H](NC)[C@H]2O[C@@]3(O)C(=O)C[C@@H](C)O[C@H]3O[C@@H]2[C@H]1O
inactive: outcome [1] | outcome [2] | outcome [3] | Potency [4] | outcome [5] | Potency [6] | fluorescence, relative to Rose Bengal [7] -0.0467% [at 18.6 µM] | fluorescence, % of fluorescein control [8] -0.162% [at 18.6 µM] | fluorescence, % of triamterene [9] -0.0174% [at 18.6 µM] | fluorescence, % of fluorescent control [10] 0.0398% [at 18.6 µM] | fluorescence, % of fluorescein [18] 0.0714% [at 18.6 µM] | fluorescence, % of fluorescent control [11] 0.0087% [at 18.6 µM] | activity change [12] 0.0093% [at 18.6 µM] | fluorescence, % of fluorescent control [13] 0.386% [at 18.6 µM] | fluorescence, % of Rose Bengal [14] 0.555% [at 18.6 µM] | fluorescence, % of fluorescent control [15] 0.0605% [at 18.6 µM] | fluorescence, % of fluorescein control [16] 0.0131% [at 18.6 µM] | fluorescence, % of fluorescent control [17] 0.0309% [at 18.6 µM] | outcome [20]

C1=C\CC/C=C\CC/1
inactive: outcome [1] | outcome [2] | outcome [3] | Potency [4] | outcome [5] | Potency [6] | outcome [7] | outcome [8] | outcome [9] | outcome [10] | outcome [18] | outcome [11] | outcome [12] | outcome [13] | outcome [14] | outcome [15] | outcome [16] | outcome [17]
